# Legend:
# [1] = target: T1, Activin receptor type-1B (Homo sapiens) (UniProt P36896); settings: at 1 µM
# T1 sequence (whole entry): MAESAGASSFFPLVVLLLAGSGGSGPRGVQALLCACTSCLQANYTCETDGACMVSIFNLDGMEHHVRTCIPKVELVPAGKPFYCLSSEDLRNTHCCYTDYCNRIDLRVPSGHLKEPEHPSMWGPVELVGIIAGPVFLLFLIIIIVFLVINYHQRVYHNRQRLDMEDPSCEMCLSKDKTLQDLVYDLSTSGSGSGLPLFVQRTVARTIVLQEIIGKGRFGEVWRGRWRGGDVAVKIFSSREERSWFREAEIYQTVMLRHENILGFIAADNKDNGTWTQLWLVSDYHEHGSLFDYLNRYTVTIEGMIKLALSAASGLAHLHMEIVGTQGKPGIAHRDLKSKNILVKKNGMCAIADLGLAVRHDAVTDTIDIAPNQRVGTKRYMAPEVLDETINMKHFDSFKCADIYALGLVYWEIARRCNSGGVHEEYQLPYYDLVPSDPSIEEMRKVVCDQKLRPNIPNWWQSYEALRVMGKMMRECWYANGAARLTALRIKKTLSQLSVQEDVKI
# [2] = target: T1, Activin receptor type-1B (Homo sapiens); settings: at 10 µM
# [3] = target: T2, AMP-activated protein kinase (AMPK) alpha-1/beta-1/gamma-1 (Homo sapiens) (UniProt P54619+Q9Y478+Q13131); settings: at 1 µM
# [4] = target: T2, AMP-activated protein kinase (AMPK) alpha-1/beta-1/gamma-1 (Homo sapiens); settings: at 10 µM
# [5] = target: T3, AMP-activated protein kinase, AMPK (Homo sapiens) (UniProt P54646+O43741+P54619+Q9UGJ0+Q9Y478+Q13131+Q9UGI9); settings: at 1 µM
# [6] = target: T3, AMP-activated protein kinase, AMPK (Homo sapiens); settings: at 10 µM
# [7] = target: T4, NUAK family SNF1-like kinase 1 (Homo sapiens) (UniProt O60285); settings: at 1 µM
# T4 sequence (whole entry): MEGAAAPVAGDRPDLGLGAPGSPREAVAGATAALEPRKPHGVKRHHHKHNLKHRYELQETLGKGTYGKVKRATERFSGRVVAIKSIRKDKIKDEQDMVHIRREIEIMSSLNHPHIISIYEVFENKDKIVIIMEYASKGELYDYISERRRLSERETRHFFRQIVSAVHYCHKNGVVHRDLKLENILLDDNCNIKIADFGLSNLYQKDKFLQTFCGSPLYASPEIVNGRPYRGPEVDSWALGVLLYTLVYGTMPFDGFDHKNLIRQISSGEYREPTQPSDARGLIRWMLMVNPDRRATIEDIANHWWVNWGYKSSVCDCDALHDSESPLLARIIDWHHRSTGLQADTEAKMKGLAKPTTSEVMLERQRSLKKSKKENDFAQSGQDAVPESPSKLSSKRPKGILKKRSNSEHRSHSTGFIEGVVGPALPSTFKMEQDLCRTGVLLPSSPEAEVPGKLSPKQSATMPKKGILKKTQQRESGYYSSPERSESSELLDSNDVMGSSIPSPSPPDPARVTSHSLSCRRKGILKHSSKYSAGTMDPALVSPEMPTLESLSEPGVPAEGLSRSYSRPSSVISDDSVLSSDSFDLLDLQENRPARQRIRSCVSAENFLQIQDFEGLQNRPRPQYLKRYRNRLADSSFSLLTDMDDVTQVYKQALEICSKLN
# [8] = target: T4, NUAK family SNF1-like kinase 1 (Homo sapiens); settings: at 10 µM
# [9] = target: T5, Mitogen-activated protein kinase kinase kinase 5 (Homo sapiens) (UniProt Q99683); settings: at 1 µM
# T5 sequence (whole entry): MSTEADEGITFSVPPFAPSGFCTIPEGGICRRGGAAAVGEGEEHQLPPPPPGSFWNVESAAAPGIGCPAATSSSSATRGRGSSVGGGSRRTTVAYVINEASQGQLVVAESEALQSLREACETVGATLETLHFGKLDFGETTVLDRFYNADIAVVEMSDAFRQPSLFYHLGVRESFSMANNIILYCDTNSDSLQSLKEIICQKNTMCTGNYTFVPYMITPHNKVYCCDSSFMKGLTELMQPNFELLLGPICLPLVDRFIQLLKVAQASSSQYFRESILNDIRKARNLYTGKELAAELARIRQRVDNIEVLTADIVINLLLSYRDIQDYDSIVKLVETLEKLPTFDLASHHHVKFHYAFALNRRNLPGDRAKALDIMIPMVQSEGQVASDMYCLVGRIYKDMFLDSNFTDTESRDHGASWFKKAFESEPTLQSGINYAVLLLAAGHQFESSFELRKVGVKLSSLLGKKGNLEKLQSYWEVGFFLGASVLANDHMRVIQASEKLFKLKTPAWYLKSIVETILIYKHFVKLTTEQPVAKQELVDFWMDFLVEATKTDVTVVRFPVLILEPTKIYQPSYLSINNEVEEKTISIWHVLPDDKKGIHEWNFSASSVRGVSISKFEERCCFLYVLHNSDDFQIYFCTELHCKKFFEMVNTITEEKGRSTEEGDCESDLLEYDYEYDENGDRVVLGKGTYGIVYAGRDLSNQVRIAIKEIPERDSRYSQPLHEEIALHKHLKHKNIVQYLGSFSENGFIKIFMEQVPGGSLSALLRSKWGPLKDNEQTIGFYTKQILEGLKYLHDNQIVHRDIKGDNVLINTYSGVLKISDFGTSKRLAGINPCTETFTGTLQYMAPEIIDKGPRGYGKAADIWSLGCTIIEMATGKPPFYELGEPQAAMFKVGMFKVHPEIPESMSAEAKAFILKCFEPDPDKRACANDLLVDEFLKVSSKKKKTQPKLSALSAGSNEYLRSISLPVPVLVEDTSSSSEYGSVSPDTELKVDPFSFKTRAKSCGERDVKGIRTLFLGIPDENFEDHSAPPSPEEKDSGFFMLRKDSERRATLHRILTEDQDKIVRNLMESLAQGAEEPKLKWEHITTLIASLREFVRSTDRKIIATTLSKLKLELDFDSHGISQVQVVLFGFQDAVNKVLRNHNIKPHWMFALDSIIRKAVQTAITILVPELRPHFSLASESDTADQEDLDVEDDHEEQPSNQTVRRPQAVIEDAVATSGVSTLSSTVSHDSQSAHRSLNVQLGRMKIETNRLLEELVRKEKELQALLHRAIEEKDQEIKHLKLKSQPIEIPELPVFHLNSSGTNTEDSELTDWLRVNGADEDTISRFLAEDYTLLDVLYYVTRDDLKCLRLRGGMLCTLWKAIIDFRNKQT
# [10] = target: Platelet-derived growth factor receptor alpha (Homo sapiens) (UniProt P16234); settings: at 1 µM
# [11] = target: Platelet-derived growth factor receptor alpha (Homo sapiens) (UniProt P16234); settings: at 10 µM
# [12] = target: Platelet-derived growth factor receptor beta (Homo sapiens) (UniProt P09619); settings: at 1 µM
# [13] = target: Platelet-derived growth factor receptor beta (Homo sapiens) (UniProt P09619); settings: at 10 µM
# [14] = target: T6, 3-phosphoinositide-dependent protein kinase 1 (Homo sapiens) (UniProt O15530); settings: at 1 µM
# T6 sequence (whole entry): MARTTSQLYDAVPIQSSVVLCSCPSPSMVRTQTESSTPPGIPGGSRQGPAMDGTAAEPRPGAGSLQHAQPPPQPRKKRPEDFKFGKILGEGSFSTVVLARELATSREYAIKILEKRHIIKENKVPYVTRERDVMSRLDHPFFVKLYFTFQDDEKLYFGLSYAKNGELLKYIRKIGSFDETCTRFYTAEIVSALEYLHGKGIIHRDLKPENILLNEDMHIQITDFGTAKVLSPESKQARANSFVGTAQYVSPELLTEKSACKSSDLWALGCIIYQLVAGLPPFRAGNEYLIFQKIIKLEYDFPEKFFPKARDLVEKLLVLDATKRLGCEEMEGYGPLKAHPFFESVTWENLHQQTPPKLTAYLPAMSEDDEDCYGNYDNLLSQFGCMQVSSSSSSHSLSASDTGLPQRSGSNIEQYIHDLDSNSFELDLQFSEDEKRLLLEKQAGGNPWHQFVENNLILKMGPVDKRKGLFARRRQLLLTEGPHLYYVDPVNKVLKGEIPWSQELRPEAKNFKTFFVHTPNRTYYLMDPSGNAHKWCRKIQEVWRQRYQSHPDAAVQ
# [15] = target: T6, 3-phosphoinositide-dependent protein kinase 1 (Homo sapiens); settings: at 10 µM
# [16] = target: cAMP-dependent protein kinase catalytic subunit alpha (Homo sapiens) (UniProt P17612); settings: at 1 µM
# [17] = target: RAC-alpha serine/threonine-protein kinase (Homo sapiens) (UniProt P31749); settings: at 1 µM
# [18] = target: RAC-alpha serine/threonine-protein kinase (Homo sapiens) (UniProt P31749); settings: at 10 µM
# [19] = target: RAC-gamma serine/threonine-protein kinase (Homo sapiens) (UniProt Q9Y243); settings: at 1 µM
# [20] = target: cAMP-dependent protein kinase catalytic subunit alpha (Homo sapiens) (UniProt P17612); settings: at 10 µM
# RAC-gamma serine/threonine-protein kinase (Homo sapiens), sequence (Q9Y243 whole entry): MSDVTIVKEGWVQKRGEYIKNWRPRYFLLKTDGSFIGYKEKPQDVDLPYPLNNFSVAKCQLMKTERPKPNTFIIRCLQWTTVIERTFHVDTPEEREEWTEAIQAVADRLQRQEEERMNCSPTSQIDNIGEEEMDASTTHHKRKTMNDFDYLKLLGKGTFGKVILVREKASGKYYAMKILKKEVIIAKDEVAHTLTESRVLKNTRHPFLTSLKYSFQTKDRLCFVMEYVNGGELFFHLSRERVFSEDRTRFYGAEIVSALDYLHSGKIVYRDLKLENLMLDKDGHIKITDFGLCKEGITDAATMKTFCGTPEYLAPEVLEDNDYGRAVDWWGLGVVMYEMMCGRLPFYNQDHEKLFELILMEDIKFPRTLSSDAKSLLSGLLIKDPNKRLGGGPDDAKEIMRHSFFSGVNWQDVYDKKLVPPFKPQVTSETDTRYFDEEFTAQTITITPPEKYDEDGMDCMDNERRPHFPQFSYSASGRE
# Platelet-derived growth factor receptor beta (Homo sapiens), sequence (P09619 whole entry): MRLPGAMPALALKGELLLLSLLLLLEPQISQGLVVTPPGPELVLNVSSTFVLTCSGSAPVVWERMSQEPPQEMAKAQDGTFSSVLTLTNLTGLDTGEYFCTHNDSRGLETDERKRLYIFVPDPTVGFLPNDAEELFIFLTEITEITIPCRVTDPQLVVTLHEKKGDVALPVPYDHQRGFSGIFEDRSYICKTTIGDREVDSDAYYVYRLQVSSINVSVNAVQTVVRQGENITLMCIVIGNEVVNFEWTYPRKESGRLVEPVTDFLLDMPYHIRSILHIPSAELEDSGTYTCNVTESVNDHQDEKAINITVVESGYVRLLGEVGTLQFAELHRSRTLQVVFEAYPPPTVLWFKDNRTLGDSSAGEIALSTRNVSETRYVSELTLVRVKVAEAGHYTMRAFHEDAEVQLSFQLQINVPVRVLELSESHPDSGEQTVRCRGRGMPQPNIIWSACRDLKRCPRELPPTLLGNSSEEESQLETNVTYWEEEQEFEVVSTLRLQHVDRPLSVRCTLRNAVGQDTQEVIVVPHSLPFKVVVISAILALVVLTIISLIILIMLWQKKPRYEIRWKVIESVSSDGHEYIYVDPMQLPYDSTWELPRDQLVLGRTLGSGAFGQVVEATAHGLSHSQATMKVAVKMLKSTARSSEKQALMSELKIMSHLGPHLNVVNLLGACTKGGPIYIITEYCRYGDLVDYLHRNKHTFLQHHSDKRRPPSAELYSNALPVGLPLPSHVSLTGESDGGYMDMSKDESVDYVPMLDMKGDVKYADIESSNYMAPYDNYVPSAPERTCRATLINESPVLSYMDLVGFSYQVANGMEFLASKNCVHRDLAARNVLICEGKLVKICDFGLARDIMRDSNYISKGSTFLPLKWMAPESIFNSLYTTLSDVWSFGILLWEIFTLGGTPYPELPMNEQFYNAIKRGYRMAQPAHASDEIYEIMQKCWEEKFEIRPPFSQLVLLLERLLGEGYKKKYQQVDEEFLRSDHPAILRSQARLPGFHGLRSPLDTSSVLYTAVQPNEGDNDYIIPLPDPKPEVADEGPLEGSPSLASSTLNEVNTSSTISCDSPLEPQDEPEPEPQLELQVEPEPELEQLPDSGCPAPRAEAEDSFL
# Platelet-derived growth factor receptor alpha (Homo sapiens), sequence (P16234 whole entry): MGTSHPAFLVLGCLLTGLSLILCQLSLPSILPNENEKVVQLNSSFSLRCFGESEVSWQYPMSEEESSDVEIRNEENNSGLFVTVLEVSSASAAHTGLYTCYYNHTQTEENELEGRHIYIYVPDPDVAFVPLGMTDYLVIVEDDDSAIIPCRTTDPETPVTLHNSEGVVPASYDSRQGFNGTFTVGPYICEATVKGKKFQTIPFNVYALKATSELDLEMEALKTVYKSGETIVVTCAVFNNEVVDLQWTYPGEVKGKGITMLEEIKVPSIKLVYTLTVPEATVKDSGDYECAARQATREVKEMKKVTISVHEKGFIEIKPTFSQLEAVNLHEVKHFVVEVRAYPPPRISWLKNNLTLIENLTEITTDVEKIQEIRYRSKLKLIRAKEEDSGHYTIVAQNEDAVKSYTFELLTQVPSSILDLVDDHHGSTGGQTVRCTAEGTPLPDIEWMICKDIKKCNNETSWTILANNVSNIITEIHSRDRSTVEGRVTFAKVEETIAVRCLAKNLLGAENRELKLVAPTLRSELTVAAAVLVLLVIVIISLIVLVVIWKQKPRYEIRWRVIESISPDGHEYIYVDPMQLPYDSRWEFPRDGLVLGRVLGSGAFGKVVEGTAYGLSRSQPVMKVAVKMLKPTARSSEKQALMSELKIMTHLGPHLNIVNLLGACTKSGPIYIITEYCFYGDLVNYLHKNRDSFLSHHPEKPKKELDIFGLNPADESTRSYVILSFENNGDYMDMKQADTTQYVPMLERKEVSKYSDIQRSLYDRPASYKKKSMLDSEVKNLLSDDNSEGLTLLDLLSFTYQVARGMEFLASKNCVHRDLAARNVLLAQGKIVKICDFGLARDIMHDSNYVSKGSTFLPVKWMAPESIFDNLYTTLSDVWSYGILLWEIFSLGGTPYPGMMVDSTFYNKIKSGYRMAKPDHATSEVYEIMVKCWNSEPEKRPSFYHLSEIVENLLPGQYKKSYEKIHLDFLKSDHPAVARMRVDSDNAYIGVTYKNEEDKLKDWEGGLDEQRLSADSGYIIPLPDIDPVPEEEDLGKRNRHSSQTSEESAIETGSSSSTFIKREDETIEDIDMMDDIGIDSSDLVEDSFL
# T2 sequence (P54619 whole entry): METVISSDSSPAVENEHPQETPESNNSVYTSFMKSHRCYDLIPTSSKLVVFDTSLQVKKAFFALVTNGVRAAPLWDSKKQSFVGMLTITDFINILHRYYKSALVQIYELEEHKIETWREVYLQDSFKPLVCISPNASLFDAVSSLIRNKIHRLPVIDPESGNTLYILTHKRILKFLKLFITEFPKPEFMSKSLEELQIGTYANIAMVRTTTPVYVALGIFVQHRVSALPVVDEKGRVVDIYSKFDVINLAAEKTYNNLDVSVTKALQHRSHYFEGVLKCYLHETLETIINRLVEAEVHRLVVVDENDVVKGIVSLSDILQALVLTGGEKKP
# T2 sequence (Q13131 whole entry partner): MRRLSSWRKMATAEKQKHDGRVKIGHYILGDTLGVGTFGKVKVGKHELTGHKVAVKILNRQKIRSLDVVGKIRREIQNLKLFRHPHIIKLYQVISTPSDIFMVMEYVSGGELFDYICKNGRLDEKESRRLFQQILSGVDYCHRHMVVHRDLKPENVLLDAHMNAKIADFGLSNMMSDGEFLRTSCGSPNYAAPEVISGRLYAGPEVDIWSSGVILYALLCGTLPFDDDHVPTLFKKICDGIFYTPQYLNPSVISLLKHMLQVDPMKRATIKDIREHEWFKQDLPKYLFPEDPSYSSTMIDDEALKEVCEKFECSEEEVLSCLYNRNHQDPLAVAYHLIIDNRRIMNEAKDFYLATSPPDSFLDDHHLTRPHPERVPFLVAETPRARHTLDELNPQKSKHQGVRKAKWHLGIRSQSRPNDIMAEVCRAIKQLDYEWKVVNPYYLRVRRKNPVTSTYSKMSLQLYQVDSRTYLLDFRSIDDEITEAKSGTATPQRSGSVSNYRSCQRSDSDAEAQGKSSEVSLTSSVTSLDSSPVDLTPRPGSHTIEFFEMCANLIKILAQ
# T2 sequence (Q9Y478 2-270 partner limits assumed): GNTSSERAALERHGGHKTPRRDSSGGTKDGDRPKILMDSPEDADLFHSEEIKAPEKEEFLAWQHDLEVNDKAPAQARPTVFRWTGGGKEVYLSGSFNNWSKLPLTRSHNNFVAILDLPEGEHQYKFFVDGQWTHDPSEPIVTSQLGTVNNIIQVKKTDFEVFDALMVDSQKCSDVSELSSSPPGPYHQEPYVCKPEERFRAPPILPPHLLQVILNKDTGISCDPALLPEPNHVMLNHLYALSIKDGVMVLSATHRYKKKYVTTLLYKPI
# RAC-alpha serine/threonine-protein kinase (Homo sapiens), sequence (P31749 whole entry): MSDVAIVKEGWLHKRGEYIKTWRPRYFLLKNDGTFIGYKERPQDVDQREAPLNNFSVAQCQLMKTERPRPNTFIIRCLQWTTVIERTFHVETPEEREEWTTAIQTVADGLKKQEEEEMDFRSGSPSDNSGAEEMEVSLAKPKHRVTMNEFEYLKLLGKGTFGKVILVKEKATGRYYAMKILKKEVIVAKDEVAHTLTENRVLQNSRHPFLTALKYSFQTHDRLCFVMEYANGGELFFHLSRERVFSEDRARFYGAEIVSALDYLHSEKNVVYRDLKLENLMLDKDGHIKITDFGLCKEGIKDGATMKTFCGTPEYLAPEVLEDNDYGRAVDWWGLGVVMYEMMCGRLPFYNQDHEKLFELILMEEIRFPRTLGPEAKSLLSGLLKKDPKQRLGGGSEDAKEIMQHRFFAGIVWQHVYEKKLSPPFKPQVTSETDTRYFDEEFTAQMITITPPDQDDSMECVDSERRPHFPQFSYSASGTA
structure (smiles),measurement,setting,value
COc1cc2ncnc(Nc3ccc(OCc4ccccc4)cc3)c2cc1OC,residual activity,[1],135%
same,residual activity,[2],119%
same,residual activity,[3],108%
same,residual activity,[4],99%
same,residual activity,[5],119%
same,residual activity,[6],82%
same,residual activity,[7],107%
same,residual activity,[8],90%
same,residual activity,[9],92%
same,residual activity,[10],95%
same,residual activity,[11],57%
same,residual activity,[12],106%
same,residual activity,[13],89%
same,residual activity,[14],119%
same,residual activity,[15],114%
same,residual activity,[16],88%
same,residual activity,[17],104%
same,residual activity,[18],122%
same,residual activity,[19],99%
CC(C)[C@H](CO)Nc1nc(Nc2cccc(Cl)c2)c2ncn(C(C)C)c2n1,residual activity,[3],92%
same,residual activity,[4],42%
same,residual activity,[5],95%
same,residual activity,[6],48%
same,residual activity,[7],84%
same,residual activity,[8],33%
same,residual activity,[9],102%
same,residual activity,[15],97%
N/C(=N\[N+](=O)[O-])N/N=C\c1ccc(-c2cccc([N+](=O)[O-])c2)o1,residual activity,[5],90%
same,residual activity,[6],97%
same,residual activity,[9],96%
same,residual activity,[10],83%
same,residual activity,[11],54%
same,residual activity,[12],100%
same,residual activity,[13],60%
same,residual activity,[19],77%
COc1cc(OC)c(/C=C2\C(=O)Nc3ccccc32)c(OC)c1,residual activity,[3],104%
same,residual activity,[4],82%
same,residual activity,[6],95%
same,residual activity,[7],102%
same,residual activity,[8],84%
same,residual activity,[9],91%
same,residual activity,[10],82%
same,residual activity,[11],69%
same,residual activity,[16],100%
same,residual activity,[20],91%
same,residual activity,[19],103%
Ic1cccc(CSc2nnc(-c3ccncc3)o2)c1,residual activity,[17],116%
O=C1NC(=O)c2cc(Nc3ccc(F)cc3)c(Nc3ccc(F)cc3)cc21,residual activity,[17],101%
same,residual activity,[18],107%
CCc1nc(-c2ccc(OC)cc2)[nH]c1-c1ccncc1,residual activity,[3],101%
same,residual activity,[10],114%
same,residual activity,[11],109%
same,residual activity,[12],110%
same,residual activity,[13],108%
same,residual activity,[14],110%
same,residual activity,[15],101%
same,residual activity,[17],113%
same,residual activity,[18],108%
CN(C)CCCn1cc(C2=C(c3c[nH]c4ccccc34)C(=O)NC2=O)c2ccccc21,residual activity,[17],103%
same,residual activity,[18],104%
O=c1[nH]c2ccccc2n1C1CCN(Cc2ccc(-c3nc4cc5[nH]cnc5cc4nc3-c3ccccc3)cc2)CC1,residual activity,[1],117%
same,residual activity,[2],101%
same,residual activity,[3],108%
same,residual activity,[4],94%
same,residual activity,[5],107%
same,residual activity,[6],79%
same,residual activity,[7],113%
same,residual activity,[8],80%
same,residual activity,[9],99%
same,residual activity,[10],127%
same,residual activity,[11],101%
same,residual activity,[12],108%
same,residual activity,[13],96%
same,residual activity,[14],113%
same,residual activity,[15],120%
same,residual activity,[16],97%
same,residual activity,[20],145%
same,residual activity,[17],98%
same,residual activity,[18],90%
same,residual activity,[19],118%
CN[C@@H]1C[C@H]2O[C@@](C)([C@@H]1OC)n1c3ccccc3c3c4c(c5c6ccccc6n2c5c31)C(=O)NC4,residual activity,[7],8%
same,residual activity,[8],1%
same,residual activity,[14],1%
same,residual activity,[15],0%
CC(C)n1cnc2/c(=N/c3cccc(Cl)c3)nc(NCCO)[nH]c21,residual activity,[17],111%
same,residual activity,[18],109%

# Reference: ChEMBL document CHEMBL2218924, “A broad activity screen in support of a chemogenomic map for kinase signalling research and drug discovery” (Biochem J, 2013)
